Screens deposited in PubChem BioAssay by Broad Institute.
In the library only some 6.8% were active in any assay of this set; here they are far more common.
Pf Dd2 growth = P. falciparum Dd2 growth inhibitors, primary screen, SYBR Green fluorescence, single dose replicates | 72 h; stronger effect = lower value | activity change, % at 10 µM | hit rate 2.3% among 94,000; in the data active means activity change below about -80%; inconclusive means no clear call, values can overlap the other calls
T cruzi growth-1 = T. cruzi intracellular proliferation inhibitors, primary screen, cell-based, beta-gal Tulahuen parasites, NIH3T3 host, luminescence; T. cruzi beta-gal in NIH3T3, GalScreen luminescence, 90 h; inhibition, % at 8.34 µM; hit rate 5.9% among 77,000;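 active means mean inhibition above about 93%, with at least 55% of replicates each passing it, limit read from the data, passing the limit was not always enough; inconclusive means only one of those two conditions holds; inactive means neither condition holds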
C diff growth = C. difficile growth inhibitors, primary screen, HTS. Clostridium difficile clinical isolate growth, OD600, 24 h; stronger effect = lower value. growth activity, negative = inhibition, % at 16 µg/mL (by protocol). hit rate 0.25% among 86,000;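 active means mean growth activity at or below -80% and every replicate also at or below -80%; inconclusive means mean at or below -80% but some replicate above -80%; inactive means mean growth activity above -80%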;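 further: 0% = DMSO wells and -100% = levofloxacin 16 µg/mL wells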
T cruzi growth-2 = T. cruzi intracellular proliferation inhibitors, confirmation, cell-based, NIH3T3 host, beta-gal parasite, luminescence, cherry-pick | shares compounds with T cruzi growth-1 | T. cruzi beta-gal in NIH3T3, GalScreen luminescence, 90 h | inhibition, % at 8.35 µM | hit rate 72% among 5,600 | AID 651739, 2012;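 active means mean replicate inhibition above about 95% and at least 55% of replicates individually reaching it, limit read from the data; inconclusive means only one of the two criteria is met; inactive means neither criterion is met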
T cruzi growth-3 = inhibitors of intracellular T. cruzi replication, confirmation, NIH3T3 host cells, beta-gal parasites, cherry-pick, set 2; hit rate 21% among 5,600; T. cruzi beta-gal in NIH3T3, GalScreen luminescence, 90 h; AID 651740, 2012; shares compounds with T cruzi growth-1; inhibition, % at 2.09 µM;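 active means mean inhibition above about 95%, with at least 55% of replicates also reaching it, limit read from the data; inconclusive means meets just one of the two conditions; inactive means meets neither condition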;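 further: plate controls were neutral control median for no effect and positive control median for full effect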
3T3 cytotox = cytotoxicity in mouse NIH/3T3 fibroblasts, confirmation, cytotoxicity control for T. cruzi proliferation inhibitor project, cell-based, cherry-pick, single point | shares compounds with T cruzi growth-1 | NIH/3T3 viability, CellTiter-Glo ATP luminescence, 90 h | cytotoxicity (signal decrease), % at 8.35 µM | hit rate 14% among 5,600;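 active means mean signal decrease across replicates above about 35% based on untreated-well scatter, with enough replicates individually passing, limit read from the data; inconclusive means no rule stated though some were filed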;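 further: 0% = median of neutral control wells and 100% = median of positive control wells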
NIH3T3 tox 2 = NIH/3T3 fibroblast cytotoxicity, confirmation, cytotoxicity control, cell-based, cherry-pick, single point, set 2; shares compounds with T cruzi growth-1; NIH/3T3 viability, CellTiter-Glo ATP luminescence, 90 h; hit rate 56% among 5,600; inhibition, % at 24.9 µM; AID 651744, 2012;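 active means mean loss of cell viability signal at or above a set limit, and enough replicates individually reaching it; inconclusive means meets only the mean limit or only the replicate share; inactive means meets neither condition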;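 further: 0% = median of neutral control wells and 100% = median of positive control wells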
* = called active by the depositor.

For O=S(=O)(c1ccc(F)cc1)N1CCCCN2[C@H](CO)[C@H](c3ccc(-c4ccccc4F)cc3)[C@H]2C1 the results were Pf Dd2 growth -77.1, T cruzi growth-1 89.9 and C diff growth -6.1.
Cn1cnc(S(=O)(=O)N2CC[C@@H]3[C@@H](CO)Nc4ccc(-c5ccccc5)cc4[C@@H]32)c1 was read as Pf Dd2 growth -45.9, T cruzi growth-1 104.4*, C diff growth -20.4, T cruzi growth-2 96.3*, T cruzi growth-3 86.4, 3T3 cytotox -13.4 and NIH3T3 tox 2 -7.6.
For Cc1noc(C)c1S(=O)(=O)Nc1ccc2c(c1)C(=O)N([C@@H](C)CO)C[C@@H](C)[C@H](CN(C)CC1CCCCC1)O2 the results were Pf Dd2 growth 15.6, T cruzi growth-1 -6.9 and C diff growth 4.0.
`CCCC#Cc1ccc2c(c1)O[C@H](CN(C)Cc1ccncc1)[C@@H](C)CN([C@@H](C)CO)S2(=O)=O` gave Pf Dd2 growth -73.7, T cruzi growth-1 121.4*, C diff growth 10.0, T cruzi growth-2 105.6*, T cruzi growth-3 100.6*, 3T3 cytotox 42.2* and NIH3T3 tox 2 104.0*.
COc1ccc(-c2ccc3n(c2=O)C[C@@H]2[C@@H](CO)[C@H](C(=O)NCCN4CCCCC4)N(C)[C@H]32)cc1 was read as Pf Dd2 growth 47.2 and C diff growth -1.1.
C[C@H](CO)N1C[C@H](C)[C@@H](CN(C)S(=O)(=O)c2ccccc2)Oc2c(NC(=O)Nc3cccc4ccccc34)cccc2C1=O was read as Pf Dd2 growth -35.8, T cruzi growth-1 36.2 and C diff growth -7.8.
For COc1ccc(-c2cnc3c(c2)C(=O)N([C@H](C)CO)C[C@H](C)[C@H](CN(C)C(=O)Cc2ccccn2)O3)cc1 the results were Pf Dd2 growth -3.2, T cruzi growth-1 21.6 and C diff growth -2.8.
CC(C)c1cn(CC[C@@H]2CC[C@H](NC(=O)C3CCCCC3)[C@@H](CO)O2)nn1 was read as C diff growth -2.6.
Screening Cc1ccc(S(=O)(=O)N(C)C[C@H]2OCCCC[C@H](C)Oc3ccc(NS(=O)(=O)c4ccc(Cl)cc4)cc3C(=O)N([C@H](C)CO)C[C@@H]2C)cc1 returned Pf Dd2 growth -15.9, T cruzi growth-1 96.6*, C diff growth 9.2, T cruzi growth-2 100.2*, T cruzi growth-3 118.9*, 3T3 cytotox 17.0 and NIH3T3 tox 2 10.7.
COCC(=O)N1CCCCN2[C@@H](CO)[C@@H](c3ccc(-c4ccc(OC)cc4)cc3)[C@@H]2C1 was read as Pf Dd2 growth 16.6, T cruzi growth-1 103.1*, C diff growth -2.0, T cruzi growth-2 82.6, T cruzi growth-3 76.6, 3T3 cytotox -6.3 and NIH3T3 tox 2 -3.8.
Screening CN(C)C(=O)c1cccc(-c2ccc3c(c2)[C@@H]2[C@@H](CCN2C(=O)C2CC2)[C@@H](CO)N3)c1 returned Pf Dd2 growth -26.9, T cruzi growth-1 106.2*, C diff growth -4.5, T cruzi growth-2 98.8*, T cruzi growth-3 77.1, 3T3 cytotox -3.8 and NIH3T3 tox 2 -1.4.
Screening O=C(Cc1ccccn1)N[C@H]1CC[C@@H](CCNS(=O)(=O)c2cccc(F)c2)O[C@@H]1CO returned Pf Dd2 growth 1.7, T cruzi growth-1 100.9*, T cruzi growth-2 40.7, T cruzi growth-3 18.7, 3T3 cytotox 5.4 and NIH3T3 tox 2 18.1.
`Cc1ccc(S(=O)(=O)N(C)C[C@@H]2OCCCC[C@@H](C)Oc3ccc(NS(=O)(=O)c4ccc(F)cc4)cc3C(=O)N([C@@H](C)CO)C[C@@H]2C)cc1` gave Pf Dd2 growth -76.0, T cruzi growth-1 101.6*, C diff growth 9.0, T cruzi growth-2 105.1*, T cruzi growth-3 89.7, 3T3 cytotox -27.2 and NIH3T3 tox 2 11.9.
For CO[C@@H]1CN(C)C(=O)c2ccc(NS(=O)(=O)c3ccccc3C)cc2OC[C@@H](C)NC[C@@H]1C the results were Pf Dd2 growth 29.3 and T cruzi growth-1 2.5.
COc1ccc2c3c(n(C)c2c1)[C@@H](CO)N(C(=O)Nc1ccc(F)cc1)CC31CN(Cc2cccnc2)C1 was read as Pf Dd2 growth -72.4 and C diff growth -0.9.
For CC=Cc1ccc2n(c1=O)C[C@H]1[C@H](CO)[C@@H](C(=O)Nc3ccc(-c4ccccc4)cc3)N(C(C)=O)[C@@H]21 (mixture of isomers) the results were Pf Dd2 growth 8.0, T cruzi growth-1 -0.6 and C diff growth 9.2.
For CC(C)CC#Cc1ccc2c(c1)O[C@@H](CN(C)Cc1ccncc1)[C@H](C)CN([C@@H](C)CO)S2(=O)=O the results were Pf Dd2 growth -79.8, T cruzi growth-1 132.2*, C diff growth 14.6, T cruzi growth-2 96.9*, T cruzi growth-3 104.8*, 3T3 cytotox 26.1 and NIH3T3 tox 2 103.3*.
OC[C@@H]1[C@H](c2ccc(-c3ccc(F)cc3)cc2)[C@H]2CN(Cc3cccnc3)CCCCN12 was read as Pf Dd2 growth -56.6, T cruzi growth-1 89.8 and C diff growth -0.1.
C[C@@H]1CN([C@H](C)CO)C(=O)c2cccc(NC(=O)c3ccncc3)c2O[C@H]1CN(C)S(=O)(=O)c1ccc(Cl)cc1 was read as Pf Dd2 growth 19.4, T cruzi growth-1 -3.6 and C diff growth -2.3.
For CO[C@H]1CN(C)C(=O)c2cc(NC(C)=O)ccc2OC[C@@H](C)N(Cc2ccccc2F)C[C@@H]1C the results were Pf Dd2 growth -12.7 and T cruzi growth-1 -30.6.
For COCC(=O)N1[C@H](C#N)[C@H](c2ccc(C#CCC3CCCC3)cc2)[C@@H]1CO the results were Pf Dd2 growth -38.2, T cruzi growth-1 92.5 and C diff growth 6.9.
For C[C@@H]1CN([C@H](C)CO)C(=O)c2ccccc2-c2ccccc2CO[C@@H]1CN(C)Cc1ccc(Cl)c(Cl)c1 the results were Pf Dd2 growth inconclusive and C diff growth 3.7.
